Our source for the max response, negative = inhibition values is PubChem BioAssay AID652054 (National Center for Advancing Translational Sciences (NCATS), 2013).

Among all 360,000 compounds or so, about 9,100 (2.5%) were called active. Roughly 4% stayed inconclusive and do not appear here. The sample holds actives, similar compounds and a random draw of the others, so the mix is not that of the screen. A number with no mark means an inactive call. Cut-off read from the data, not from the text of the source: active = max response below about -50%; inconclusive = no clear call, values can overlap the other calls; inactive = above that.
% is set by controls: 0 for no effect and ±100 for the full control effect.

This test deals with D(3) dopamine receptor (Homo sapiens) (UniProt P35462). Put plainly: qHTS of D3 Dopamine Receptor Antagonist: qHTS. The note with it: D3R cells, DiscoveRx beta-arrestin luminescence, antagonist mode; stronger effect = lower value. The essentials: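 Cells expressing the human receptor were seeded at 1500 cells/well, incubated overnight at 37 degrees C in 5% CO2, then exposed to library compounds with dopamine controls for 90 minutes at 37 degrees C before luminescent detection.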
Sequence of D(3) dopamine receptor (Homo sapiens) (P35462 whole entry, looked up): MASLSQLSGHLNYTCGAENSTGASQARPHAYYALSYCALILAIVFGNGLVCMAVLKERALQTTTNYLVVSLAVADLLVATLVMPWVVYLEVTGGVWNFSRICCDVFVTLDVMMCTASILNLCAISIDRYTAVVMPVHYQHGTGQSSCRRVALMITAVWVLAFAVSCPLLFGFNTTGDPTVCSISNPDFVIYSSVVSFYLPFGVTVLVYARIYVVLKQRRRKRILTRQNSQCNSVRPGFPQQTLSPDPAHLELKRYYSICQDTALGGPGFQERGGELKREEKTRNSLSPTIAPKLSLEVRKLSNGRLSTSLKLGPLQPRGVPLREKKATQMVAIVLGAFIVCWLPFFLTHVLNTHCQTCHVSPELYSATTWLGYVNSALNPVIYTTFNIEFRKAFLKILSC
(In general: Quantitative high-throughput screening tests each substance at several concentrations.)
In the case of `COC(=O)C[C@@H]1C=C[C@@H](NS(=O)(=O)c2cccc(OC)c2)[C@@H](CO)O1`, the max response, negative = inhibition is 3.79%.

As to `CSc1ncnc2c1ncn2CCCNCc1ccco1`, the max response, negative = inhibition is 0.282%.

Take `CCN1C(=O)[C@@H]2[C@@H]3CN(S(=O)(=O)c4ccccc4C)[C@@H](c4ccc(Cl)cc4)[C@@H]3C(=O)C[C@@H]2C1=O`: the max response, negative = inhibition was -17.8%.

On to `Cc1ccc(S(=O)(=O)N/N=C\c2cc3c(cc2[N+](=O)[O-])OCO3)cc1`, for which the max response, negative = inhibition is -4.05%.

Regarding `NC(CSC(c1ccccc1)(c1ccccc1)c1ccc(-c2ccccc2)cc1)C(=O)O` (stereo not given), the max response, negative = inhibition is 6.39%.

Consider `CC(=O)C[C@@H]1OC[C@H](C)N1S(=O)(=O)c1ccc(C)cc1`, for which the max response, negative = inhibition was 1.58%.

On to `CCOC(=O)N1CCN(S(=O)(=O)c2ccc(Br)cc2)CC1`, for which the max response, negative = inhibition was 8.1%.

As for `CC(=O)Nc1c(-c2ccc(C)cc2)nc2ccc(Cl)cn12`, the max response, negative = inhibition was -4.26%.

Turning to `Cc1cccc(C)c1NC(=O)CSc1nc2c([nH]1)c(=O)n(C)c(=O)n2C`, the max response, negative = inhibition was -7.1%.

With `O=C(CSc1ncn[nH]1)NCc1ccc2c(c1)OCO2`, the max response, negative = inhibition was 5.23%.

Regarding `CC1(C(=O)NCc2ccc3c(c2)OCO3)CCN1C(=O)Cc1cccs1` (stereo not given), the max response, negative = inhibition was 27.8%.

`COc1nc(NC2CCCCC2)nc(N2CCCCCC2)n1`: the max response, negative = inhibition was -62.8% (active).

Turning to `Cc1nonc1C(=O)N/N=C/c1ccc(O)cc1`, the max response, negative = inhibition was 20.2%.

As for `COc1ccc(OCC(=O)N2CCN(C(=O)c3cccs3)CC2)cc1`, the max response, negative = inhibition was 5.1%.

`Oc1[nH]c2ccccc2c1N=Nc1c(F)c(F)c(F)c(F)c1F`: the max response, negative = inhibition is 17.9%.

For the compound `CCNC(=O)c1cc2c(c(-c3cccc(-c4cncnc4)c3)n1)[C@H](CCO)N(C(C)=O)C2`, the max response, negative = inhibition is -53.7% (active).

Consider `CCOc1cc(CNn2c(C)nnc2SCC(=O)NC(C)(C)C)ccc1OCC(=O)NC(C)(C)C`, for which the max response, negative = inhibition was 4.21%.

As to `O=C(Nc1cc(F)ccc1F)c1ccc2c(=O)n3c(nc2c1)CCC3`, the max response, negative = inhibition is 8.55%.

Regarding `c1cc(-c2ccc3[nH]ccc3c2)n2ccnc2c1`, the max response, negative = inhibition is 0%.

Consider `Oc1ccc(N=Nc2nccs2)c(O)c1`, for which the max response, negative = inhibition is -73.7% (active).

Regarding `CCCCNC(=O)c1nc(C2CCN(S(=O)(=O)c3ccc(F)c(F)c3)CC2)oc1-c1cccc(C(F)(F)F)c1`, the max response, negative = inhibition was 7.15%.

Take `Cc1cccc(C(=O)NC2CCN(CC(=O)Nc3cccc(Cl)c3)CC2)c1`: the max response, negative = inhibition was -13.9%.

On to `CN(C)/N=C/c1cc(Cl)cc([N+](=O)[O-])c1O`, for which the max response, negative = inhibition is -79.8% (active).

On to `COc1ccccc1CN1CCN(C(c2ccccc2)c2ccccc2)CC1`, for which the max response, negative = inhibition is -95.1% (active).

As to `O=C(CSc1cccc[n+]1[O-])c1ccc(Cl)cc1`, the max response, negative = inhibition was -3.66%.

For `COCCNc1nc(NCc2ccc(NC(C)=O)cc2)c2sccc2n1`, the max response, negative = inhibition is 23.6%.

For the compound `CCCNC(=O)C1(C)CCN(Cc2csc(-c3ccc(Cl)cc3)n2)C1` (stereo not given), the max response, negative = inhibition was -103% (active).

On to `Cc1nn(CCOc2ccccc2)c(=O)n1-c1ccccc1F`, for which the max response, negative = inhibition was -0.664%.

With `Cc1ccc(N(CC(O)CN2CCCC2)S(=O)(=O)c2ccccc2)cc1` (stereo not given), the max response, negative = inhibition was -57.8% (active).

Take `COc1ccc(CNC(=O)C[C@H]2C[C@H](C(=O)N3CCOCC3)[C@@]3(CCC4CCCC4)c4[nH]c5ccc(Cl)cc5c4CCN3C2=O)cc1OC`: the max response, negative = inhibition is -63% (active).

In the case of `COc1ccc(-c2nc(CS(=O)(=O)CC(=O)NCc3cccc(Br)c3)c(C)o2)cc1`, the max response, negative = inhibition is 8.07%.

In the case of `NC(c1ccccc1)c1csc(NC(=O)Nc2cccc(C(F)(F)F)c2)n1` (stereo not given), the max response, negative = inhibition was 18.1%.

As for `O=C(NCC1CCCO1)c1ccc(S(=O)(=O)Nc2ccc(F)cc2)cc1` (stereo not given), the max response, negative = inhibition was -12.1%.

For the compound `Cc1ccc(C(=O)OCC(=O)NCc2ccc3c(c2)OCO3)s1`, the max response, negative = inhibition was 5.99%.

In the case of `Cc1ccc(S(=O)(=O)N2[C@@H](Cc3ccccc3)CO[C@H]2CC(=O)OCc2ccccc2)cc1`, the max response, negative = inhibition was -24.9%.

Consider `Cc1ccc(S(=O)(=O)N[C@H]2CCC[C@@H]2O)cc1`, for which the max response, negative = inhibition was -12.4%.

In the case of `CCOc1ccc(Br)cc1CSC(=N)N`, the max response, negative = inhibition is -4.48%.

In the case of `CCCS(=O)(=O)NC(=O)C1(C)CCN(C(=O)c2sccc2C)C1` (stereo not given), the max response, negative = inhibition is 18.5%.

Take `COc1ccc(-c2ccc(CN3C(CC(C)C)C(=O)N(Cc4cn(CC5CCCCC5)nn4)CCS3(=O)=O)cc2)cn1` (stereo not given): the max response, negative = inhibition was 0.993%.

In the case of `CC1CCC2(CC1)NC(=O)N(CC(=O)NCc1ccco1)C2=O` (stereo not given), the max response, negative = inhibition is -7.59%.

In the case of `Cn1c(Cc2cccc3ccccc23)nnc1SCC(=O)N1CCN(c2cccc(Cl)c2)CC1`, the max response, negative = inhibition is 0%.

In the case of `CC1(C)CN(CCc2ccccc2)C(=O)[C@H]1CC(=O)Nc1ccc(Br)cc1`, the max response, negative = inhibition was -16%.

Take `COc1ccc(-n2nnc3c(=O)n(CC(=O)OCc4ccccc4)cnc32)cc1`: the max response, negative = inhibition was 7.78%.

For the compound `CCCCC(=O)N(c1ccc(OC)cc1)C1C=CS(=O)(=O)C1` (stereo not given), the max response, negative = inhibition was -109% (active).

As to `CCOCC(=O)Nc1ncc(S(=O)(=O)c2ccc([N+](=O)[O-])cc2)s1`, the max response, negative = inhibition is 8.75%.

On to `CCN(CC)CCCN=Cc1c(O)n(-c2ccc(C)cc2)c(=O)c2ccccc12`, for which the max response, negative = inhibition is 9.43%.

As for `COC(=O)CNC(=O)c1ccccc1[N+](=O)[O-]`, the max response, negative = inhibition is 16.4%.

With `O=C(Nc1ccc(F)cc1)Nc1nnc([C@H]2C[C@H](O)[C@@H](CO)O2)s1`, the max response, negative = inhibition is 16.1%.

For the compound `COc1cc(C=C(OC(C)=O)c2ccc3c(c2)OCO3)cc(OC)c1OC`, the max response, negative = inhibition is 24.2%.

As to `COc1ccc(OCCCCN2CCC(C)CC2)cc1`, the max response, negative = inhibition was -66.8% (active).

On to `Cc1ccc(-c2cnc(C(O)c3cccc(C)c3C)[nH]2)cc1` (stereo not given), for which the max response, negative = inhibition is -20.7%.

As to `O=C(NN=Cc1ccccc1)c1ccccc1`, the max response, negative = inhibition was -25.4%.

For the compound `COc1ccccc1CNC(=O)CN1CCC(n2cnc3cc(F)ccc32)CC1`, the max response, negative = inhibition was -0.289%.

For `Cc1nnc(SCC(=O)Nc2cccc(N)c2)n1-c1ccccc1`, the max response, negative = inhibition was 9.89%.

In the case of `CC(C)C1Cc2[nH][nH]c(=O)c2C(c2ccc(Cl)cc2)O1` (stereo not given), the max response, negative = inhibition was -0.765%.

Turning to `CC(C)CN1C(=O)CN(S(C)(=O)=O)CC1(C)C(=O)NCc1ccccc1` (stereo not given), the max response, negative = inhibition is 18.8%.

`O=C(NCCCN1CCCCCC1)C1CC(=O)N(C2CCCC2)C1` (stereo not given): the max response, negative = inhibition is 10.5%.

With `CC[C@]12c3[nH]c4ccc(Cl)cc4c3CCN1C(=O)[C@@H](CC(=O)NCCN1CCOCC1)C[C@@H]2C(=O)N1CCN(C(=O)C2CC2)CC1`, the max response, negative = inhibition was 6.27%.

Take `C[C@@H]1CN([C@@H](C)CO)C(=O)CCCn2nncc2CO[C@@H]1CN(C)S(=O)(=O)c1ccc(-c2ccccc2)cc1`: the max response, negative = inhibition is -4.97%.

Regarding `CCC(C(=O)Nc1c(C)cccc1C)n1c(-c2cc(C)cs2)nc2ccccc21` (stereo not given), the max response, negative = inhibition was -4.88%.

As for `Cc1cc(OCCN2CCCC2)ccc1C(C)C`, the max response, negative = inhibition is 0%.

In the case of `Cc1cc2oc(C(=O)Nc3c(C)n(C)n(-c4ccccc4)c3=O)c(C)c2cc1Cl`, the max response, negative = inhibition is -21.8%.

As to `CNC(=O)C[C@H]1C(=O)N(Cc2ccccc2)C[C@@H]1CSC`, the max response, negative = inhibition was -17.4%.

For the compound `O=C(CN1CCN(S(=O)(=O)c2ccc(Br)cc2)CC1)Nc1ccccc1C(=O)c1ccccc1`, the max response, negative = inhibition is -71.6% (active).

As to `COc1cccc(C(NC(C)=O)c2nc(-c3cnc4ccccc4c3)cs2)c1` (stereo not given), the max response, negative = inhibition was 11.3%.

Take `CSc1nnc(NC(=O)c2nc(S(=O)(=O)Cc3ccc(C)cc3)ncc2Cl)s1`: the max response, negative = inhibition is -83.3% (active).

With `Cc1cc(N/N=C\c2ccc(Br)cc2)nc(-n2nc(C)cc2C)n1`, the max response, negative = inhibition is -54.3% (active).

`COc1ccc(C(=O)OCC(=O)Nc2cc(C)on2)cc1F`: the max response, negative = inhibition is 9.93%.

For `Cc1cc(=O)oc2cc(NC(=O)C3CC(=O)N(Cc4ccccc4)C3)ccc12` (stereo not given), the max response, negative = inhibition was -60.6% (active).

With `COc1cccc(CNC(=O)CCC2CCCN(Cc3ccc(OC(F)F)cc3)C2)c1` (stereo not given), the max response, negative = inhibition was -23.3%.

Take `N#Cc1ccc(OCC(=O)Nc2nc(-c3ccccn3)cs2)cc1`: the max response, negative = inhibition was -9.86%.

Consider `O=C(C(=O)N1CCC(c2ccccc2)CC1)c1ccccc1`, for which the max response, negative = inhibition is 11.8%.

Regarding `COc1ccc(OC)c(C(=O)c2ccc(C(=O)N3CCN(Cc4csc(C)n4)CC3)cc2)c1`, the max response, negative = inhibition was -18%.

For `Oc1ccccc1/C=N/n1c(-c2cccs2)n[nH]c1=S`, the max response, negative = inhibition was -79.6% (active).

Regarding `CCCNC(=O)C1CC(=O)N(c2ccc(OCc3ccccc3)cc2)C1` (stereo not given), the max response, negative = inhibition was 0%.

On to `CCOC(=O)[C@H]1Nc2ccc(Cl)cc2[C@@H]2[C@H]1C1CC(c3ccccc31)N2C(=O)OCc1ccccc1` (stereo not given in full), for which the max response, negative = inhibition was -1.57%.

Regarding `CCCOc1ccc(F)cc1-c1cc(C(=O)NCc2ccc(F)cc2)[nH]n1`, the max response, negative = inhibition is -2.32%.

With `CCOc1ccc(S(=O)(=O)NCCC(=O)NCC2CCCO2)cc1` (stereo not given), the max response, negative = inhibition is 20.2%.

As to `O=C1CCC(=O)N1CCC(=O)N(C(=O)NC1CCCCC1)C1CCCCC1`, the max response, negative = inhibition is 14.6%.

Consider `COC(=O)c1ccc(CN2C(=O)C(Cc3ccccc3)ON=C2c2ncccc2C)o1` (stereo not given), for which the max response, negative = inhibition was 14.2%.

Consider `COc1ccc(-c2csc(C(O)c3cccc(Cl)c3)n2)cn1` (stereo not given), for which the max response, negative = inhibition is -24%.

As for `COc1ccc2c(c1)c(=Cc1ccc(N(C)C)cc1)c1cc(-c3ccccc3)[n+](C)n12`, the max response, negative = inhibition was -65.2% (active).

Take `CC1CCc2sc(C(=O)NCC(c3ccco3)N3CCCCC3)cc2C1` (stereo not given): the max response, negative = inhibition was -82.1% (active).

`CC(C)NC(=O)Nc1ccc2c(c1)C(=O)N([C@H](C)CO)C[C@H](C)[C@@H](CN(C)Cc1ccc(C(F)(F)F)cc1)OCCCC[C@@H](C)O2`: the max response, negative = inhibition was -28.7%.

As for `O=C1NC[C@H](CCCCN2C[C@H](Cc3ccccc3)N(Cc3ccccc3)C(=O)C2=O)N(CCc2ccc(O)cc2)C1=O`, the max response, negative = inhibition is 2.36%.
